# Laboratory results reported in article PMC6212790, “How bacterial xenogeneic silencer rok distinguishes foreign from self DNA in its resident genome”.
# The full ranking holds about 33,000 sequences; the median of “e-score” is about -0.037, and the highest 2% start at about 0.34. The full list was thinned out, with the highest values kept by preference.
# Molecular target: T1, GST-Rok (full length) (Bacillus subtilis subsp. subtilis str. …, UniProt O34857 1-191)
# T1 sequence: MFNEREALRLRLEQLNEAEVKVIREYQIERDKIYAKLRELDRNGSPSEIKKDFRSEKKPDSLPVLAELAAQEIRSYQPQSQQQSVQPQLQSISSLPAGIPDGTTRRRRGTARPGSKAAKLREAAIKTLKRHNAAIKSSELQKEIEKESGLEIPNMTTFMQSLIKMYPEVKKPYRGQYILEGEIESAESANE
# Assay: protein binding microarray; Rok is a gene silencer of Bacillus subtilis; high values mean tight binding
# Details: protein: recombinant; tags: GST (pTH5325, pDEST15-Magic modified); dsDNA, one strand shown
# Method in brief: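 Each has a 25-mer constant primer and a 35-mer variable part from a de Bruijn sequence of order 10, covering every non-palindromic 8-mer at least 32 times (palindromic 16). Preference for each 8-mer is given as a rank-based, unitless enrichment score (E-score). Its range runs from 0.5 (most favored) to −0.5 (most disfavored).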
row,Sequence,binding signal [E-score]
1,AGATACCG,0.12
2,GATCAATA,0.157
3,CCGGCTGA,-0.0957
4,AATAGTTA,0.372
5,AGCTATAG,0.283
6,GAAACGGC,-0.103
7,AAGTGACG,0.0469
8,ACGGACAC,-0.126
9,CTATTTCC,0.18
10,ACACGTGC,-0.0468
11,TAAGGTAA,0.0381
12,CCTAGCTA,0.107
13,TCATTCAA,-0.111
14,AGAACTAC,0.327
15,AAAACGAC,-0.0861
16,AGACTACA,0.0935
17,AGGTTACG,-0.0671
18,GTCGGCAA,-0.0858
19,AACTACGT,0.306
20,AGGAAGAA,-0.0233
21,ACTATATC,0.331
22,AGATAATG,0.225
23,CACAAACA,0.0611

row,Sequence,binding signal [E-score]
1,CAGTAGGC,-0.157
2,ATACCGAC,0.0836
3,ACTATTAT,0.386
4,AGTAGTAA,0.384
5,ACCTACTA,0.372
6,ATACAATG,0.254
7,ATTAGTTG,0.334
8,AGTAGTAC,0.336
9,CGTAGTAG,0.204
10,CCAGCATA,-0.0442
11,AGGCTTAA,-0.159
12,AGAGACAC,0.0712
13,AAGTCCCG,-0.14
14,GCAGAACC,-0.0431
15,AAGATTCC,-0.109
16,GTAGAAAA,0.387
17,GAAATGCA,-0.095
18,CTAATATC,0.255
19,AGTAACTA,0.421
20,ATTAATCA,0.232
21,TTATACAA,0.294
22,TCTCGACA,-0.0144
23,AGTACGTA,0.332

row,Sequence,binding signal [E-score]
1,GCGTACTA,0.082
2,ACATAACG,0.157
3,AGATATAG,0.151
4,GGAATCAA,0.103
5,ACAAATTA,0.338
6,AACCATCC,-0.0159
7,AGCTACAA,0.205
8,GCAGTAGC,-0.0296
9,CAAACGAA,0.108
10,GCGCTTCA,-0.0884
11,CGAAACTA,0.446
12,AGATTTTA,0.294
13,ACTTGCCG,-0.0504
14,AATAAATA,0.345
15,GAATGGAC,-0.0766
16,ATGAATTG,0.0516
17,CGAGGTCC,-0.0704
18,GGAGCAGA,-0.132
19,GAATAGGC,-0.173
20,AATTACCT,0.357
21,GTATTTGA,0.0869
22,TTCTACAA,0.392
23,ACCTTAAC,-0.0118

row,Sequence,binding signal [E-score]
1,CAAATATG,0.194
2,AACCAGCT,-0.112
3,GATTCTAC,0.393
4,CTCGCGAG,-0.0252
5,CGATCTAG,0.214
6,AGTCGGAC,-0.171
7,AGCGGTAT,0.321
8,GCATTAGA,0.129
9,GTCCGCAA,-0.0703
10,GAGAACAA,-0.119
11,GCATGTAC,0.0911
12,ATACAAAC,0.354
13,CGCGATGC,-0.0559
14,GTCTACTA,0.261
15,GTGTATTA,0.205
16,AAGCCAGC,-0.00201
17,ATGGTATG,0.0823
18,CAGTACTG,0.0294
19,ATATTAAA,0.377
20,CTATGATA,0.172
